Active and inactive are the calls of the source. Unless noted, the rule behind the calls is not given here.
Columns and labels:
[1] = system: Wnt5a (protein binding on small-molecule microarray); assay: Wnt5a binders on small-molecule microarray, primary screen, biophysical, 635/667 nm fluorescence (AID 1142); conditions: 635 nm fluorescence, higher = more signal;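 note: fluorescence read at 667 nm with signal to noise per printed feature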
[2] = cell viability in Huh7 cells, primary screen, cytotoxicity control for HCV replication inhibitor project, CellTiter-Glo luminescence, basal, 48 h (AID 1143); conditions: Huh7 HCV replicon, higher = more signal, called active from +8 up or from −8 down;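 note: Huh7 hepatoma cells carrying a hepatitis C replication reporter with no stimulus; test concentration not given here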
[3] = P. aeruginosa biofilm formation inhibitors, primary screen, PAO1 strain, BacTiter-Glo luminescence, LB-PBS (AID 1144); conditions: 12 h, higher = more signal
[4] = CREB reporter modulators without forskolin, primary screen, cell-based, PC12, CRE-LacZ reporter, unstimulated (AID 1145); conditions: no forskolin, luminescence, 4.5 h, higher = more signal, called active from +8 up or from −8 down
[5] = CREB reporter modulators under forskolin, primary screen, cell-based, PC12, CRE-LacZ reporter, forskolin-stimulated (AID 1146); conditions: luminescence, 4.5 h, higher = more signal, called active from +8 up or from −8 down;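 note: PC12 cells with 6xCRE LacZ reporter stimulated by forskolin 10 µM; beta-galactosidase reporter signal reflecting CREB driven transcription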
[6] = molecular target: Streptavidin (Streptomyces avidinii) (UniProt P22629); assay: streptavidin binders on small-molecule microarray, primary screen, artefact control for SMM compound annotation, biophysical, 635/667 nm fluorescence (AID 1147); conditions: streptavidin binding, higher = more signal;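 note: signal reflects streptavidin binding to arrayed compounds as a control protein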
Streptavidin (Streptomyces avidinii), sequence (P22629 whole entry, looked up): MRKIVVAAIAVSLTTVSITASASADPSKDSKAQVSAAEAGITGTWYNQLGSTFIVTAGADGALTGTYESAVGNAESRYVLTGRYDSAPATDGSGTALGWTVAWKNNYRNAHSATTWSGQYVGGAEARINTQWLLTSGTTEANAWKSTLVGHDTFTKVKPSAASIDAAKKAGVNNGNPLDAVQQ

[7] = small-molecule binders of probe aInhba, primary screen, biochemical, small-molecule microarray, 635/667 nm fluorescence (AID 1148); conditions: higher = more signal;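 note: score merges 667nm spot fluorescence with signal-to-noise for antibody binding to printed compounds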
Torsin-1A (Homo sapiens) [8] = molecular target: Torsin-1A (Homo sapiens) (UniProt O14656); assay: torsin A binders from cell lysate, primary screen, small-molecule microarray, wild-type, 635/667 nm (AID 1149); conditions: COS7 hTOR1A-WT lysate, 635 nm fluorescence, higher = more signal
Torsin-1A (Homo sapiens), sequence (O14656 whole entry, looked up): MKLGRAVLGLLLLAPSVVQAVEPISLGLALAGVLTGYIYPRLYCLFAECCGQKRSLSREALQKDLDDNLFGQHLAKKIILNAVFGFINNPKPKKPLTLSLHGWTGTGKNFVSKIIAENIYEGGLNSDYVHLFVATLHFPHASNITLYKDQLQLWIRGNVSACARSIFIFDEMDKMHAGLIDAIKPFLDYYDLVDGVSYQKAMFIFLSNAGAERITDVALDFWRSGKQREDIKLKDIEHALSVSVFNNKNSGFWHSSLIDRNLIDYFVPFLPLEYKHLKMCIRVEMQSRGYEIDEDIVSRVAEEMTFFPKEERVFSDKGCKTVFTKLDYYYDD

Torsin-1A (Homo sapiens) [9] = molecular target: Torsin-1A (Homo sapiens) (UniProt O14656); assay: small-molecule binders of mutant TOR1A in lysate, primary screen, cell lysate, small-molecule microarray, COS7 lysate, 635/667 nm fluorescence (AID 1150); conditions: COS7 hTOR1A mutant lysate, 635 nm fluorescence, higher = more signal;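 note: score pools 667 nm emission and signal to noise measuring lysate protein binding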
[10] = system: Sonic hedgehog protein (Shh); assay: small-molecule binders of Shh protein, primary screen, biochemical, small-molecule microarray, 635/667 nm fluorescence (AID 1151); conditions: small-molecule microarray binding, 635 nm fluorescence; higher = more signal;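 note: Shh protein binding to compounds spotted on small-molecule microarray slides; score combines spot fluorescence intensity with signal-to-noise across triplicate slides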
[11] = E. coli DRC41 culture turbidity changes, primary screen, E. coli filamentation inducer project, strain DRC41, OD650, 48 h (AID 1152);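 note: E. coli MC1000 strain DRC41 lacking acrAB efflux pump and sulA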; conditions: E. coli DRC41 (acrAB sulA), higher = more signal, called active from +8 up or from −8 down
[12] = small-molecule binders of probe aLefty1, primary screen, biochemical, small-molecule microarray, 635/667 nm fluorescence (AID 1153); conditions: higher = more signal;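 note: score merges spot fluorescence with signal-to-noise ratio from the scanned slide images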
[13] = PSAC antagonists in infected red cells, primary screen, cell-based, P. falciparum Indochina, OD700, 1 h (AID 1154); conditions: P. falciparum Indochina infected RBC osmotic lysis, higher = more signal, called active from +8 up or from −8 down
[14] = PSAC antagonists in infected red cells, primary screen, cell-based, P. falciparum Indochina, OD700, 2 h (AID 1155);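 note: lysis reports solute entry through the parasite surface anion channel PSAC; channel blockers reduce lysis of infected cells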; conditions: P. falciparum Indochina infected erythrocytes, osmotic lysis OD700; higher = more signal, called active from +8 up or from −8 down
[15] = osmotic lysis modulators in infected erythrocytes, primary screen, PSAC antagonist project, cell-based, P. falciparum Indochina, OD700, 3 h (AID 1156); conditions: higher = more signal, called active from +8 up or from −8 down
[16] = PSAC antagonists in infected red cells, primary screen, cell-based, P. falciparum Indochina, OD700, 18 h (AID 1157); conditions: P. falciparum Indochina infected erythrocytes, osmotic lysis OD700, 18 h; higher = more signal, called active from +8 up or from −8 down
[17] = modulators of S6 phosphorylation in cells, primary screen, cell-based, A549, cytoblot, luminescence, serum-stimulated (AID 1158); conditions: A549 phospho-S6 cytoblot, 5 h, higher = more signal;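 note: serum-stimulated A549 lung adenocarcinoma cells; signal is phosphorylated S6 detected by cytoblot immunostaining with HRP secondary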
[18] = molecular target: NADPH oxidase 2 (Homo sapiens) (UniProt P04839); assay: NOX2-dependent H2O2 signal modulators, primary screen, NOX inhibitor project, cell-based, HEK293-NOX2, PMA-stimulated, Amplex Red fluorescence (AID 1159); conditions: 45 min, higher = more signal, called active from +8 up or from −8 down; note: test concentration not given here
NADPH oxidase 2 (Homo sapiens), sequence (P04839 whole entry, looked up): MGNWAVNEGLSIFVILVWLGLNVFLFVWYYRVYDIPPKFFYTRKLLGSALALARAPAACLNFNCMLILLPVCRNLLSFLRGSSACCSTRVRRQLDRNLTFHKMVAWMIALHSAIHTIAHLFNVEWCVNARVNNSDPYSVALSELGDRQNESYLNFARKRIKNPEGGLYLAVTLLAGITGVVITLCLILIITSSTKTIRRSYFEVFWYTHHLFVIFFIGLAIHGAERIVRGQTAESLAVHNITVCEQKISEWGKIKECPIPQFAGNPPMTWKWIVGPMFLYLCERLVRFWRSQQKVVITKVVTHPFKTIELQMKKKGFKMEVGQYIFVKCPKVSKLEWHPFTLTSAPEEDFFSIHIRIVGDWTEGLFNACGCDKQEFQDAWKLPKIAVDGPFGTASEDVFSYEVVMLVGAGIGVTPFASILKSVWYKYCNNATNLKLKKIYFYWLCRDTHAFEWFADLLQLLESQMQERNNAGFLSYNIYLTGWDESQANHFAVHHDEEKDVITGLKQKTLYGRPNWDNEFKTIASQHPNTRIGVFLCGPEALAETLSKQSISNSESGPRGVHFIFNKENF

[19] = molecular target: NADPH oxidase 4 (Homo sapiens) (UniProt Q9NPH5); assay: NOX4-dependent H2O2 signal modulators, primary screen, NOX inhibitor project, cell-based, HEK293-NOX4, tetracycline-induced, Amplex Red fluorescence (AID 1160); conditions: 45 min, higher = more signal, called active from +8 up or from −8 down
NADPH oxidase 4 (Homo sapiens), sequence (Q9NPH5 whole entry, looked up): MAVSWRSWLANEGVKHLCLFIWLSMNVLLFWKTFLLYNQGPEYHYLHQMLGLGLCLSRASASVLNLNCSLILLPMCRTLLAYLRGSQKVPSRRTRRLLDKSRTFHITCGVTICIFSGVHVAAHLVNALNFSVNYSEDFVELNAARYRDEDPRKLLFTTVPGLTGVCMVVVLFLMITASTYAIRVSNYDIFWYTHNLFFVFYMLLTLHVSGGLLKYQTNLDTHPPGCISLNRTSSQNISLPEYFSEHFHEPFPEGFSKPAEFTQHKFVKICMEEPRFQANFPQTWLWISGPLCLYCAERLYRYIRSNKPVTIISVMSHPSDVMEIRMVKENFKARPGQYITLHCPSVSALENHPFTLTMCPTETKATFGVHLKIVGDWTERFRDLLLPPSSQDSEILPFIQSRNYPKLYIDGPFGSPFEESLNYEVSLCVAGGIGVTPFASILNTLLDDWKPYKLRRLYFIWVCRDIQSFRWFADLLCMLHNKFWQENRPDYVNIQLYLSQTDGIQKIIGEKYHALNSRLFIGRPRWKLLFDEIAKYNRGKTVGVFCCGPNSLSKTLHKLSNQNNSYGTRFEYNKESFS

[20] = molecular target: NADPH oxidase 5 (Homo sapiens) (UniProt Q96PH1); assay: NOX5-dependent H2O2 signal modulators, primary screen, NOX inhibitor project, cell-based, HEK293-NOX5, Amplex Red fluorescence (AID 1161); conditions: HEK293-NOX5, ionomycin, 45 min, higher = more signal
NADPH oxidase 5 (Homo sapiens), sequence (Q96PH1 whole entry, looked up): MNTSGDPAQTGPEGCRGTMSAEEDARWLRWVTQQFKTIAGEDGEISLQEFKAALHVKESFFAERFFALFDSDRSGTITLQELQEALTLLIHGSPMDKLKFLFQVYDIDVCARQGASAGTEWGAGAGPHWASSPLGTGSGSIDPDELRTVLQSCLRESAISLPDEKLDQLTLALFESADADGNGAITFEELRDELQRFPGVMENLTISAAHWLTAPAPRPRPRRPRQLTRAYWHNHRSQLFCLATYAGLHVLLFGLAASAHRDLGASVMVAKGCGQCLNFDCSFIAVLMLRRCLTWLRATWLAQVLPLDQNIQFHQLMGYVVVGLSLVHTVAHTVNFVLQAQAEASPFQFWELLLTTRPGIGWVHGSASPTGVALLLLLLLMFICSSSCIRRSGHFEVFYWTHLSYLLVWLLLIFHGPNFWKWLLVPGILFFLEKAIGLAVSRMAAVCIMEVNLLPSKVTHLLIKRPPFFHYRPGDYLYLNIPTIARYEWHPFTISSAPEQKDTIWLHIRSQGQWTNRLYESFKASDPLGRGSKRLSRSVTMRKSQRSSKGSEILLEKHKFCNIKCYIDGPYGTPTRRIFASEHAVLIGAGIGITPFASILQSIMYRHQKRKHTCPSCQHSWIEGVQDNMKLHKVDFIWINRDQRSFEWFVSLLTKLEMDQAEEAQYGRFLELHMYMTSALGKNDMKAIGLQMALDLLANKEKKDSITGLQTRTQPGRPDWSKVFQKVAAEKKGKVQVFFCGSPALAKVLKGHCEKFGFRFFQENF

Row | Compound | composite z-score [1] | z-score [2] | z-score [3] | z-score [4] | z-score [5] | composite z-score [6] | composite z-score [7] | composite z-score (Torsin-1A (Homo sapiens) [8]) | composite z-score (Torsin-1A (Homo sapiens) [9]) | composite z-score [10] | z-score [11] | composite z-score [12] | z-score [13] | z-score [14] | z-score [15] | z-score [16] | z-score [17] | z-score [18] | z-score [19] | z-score [20]
1 | CN1C(=O)C2C=CC(C(O)C3CCCCC3)N(Nc3ccc([N+](=O)[O-])cc3[N+](=O)[O-])C2C1=O (stereo not given) | 0.326 | 0.729 (inactive) | 1.17 (inactive) | 0.626 (inactive) | 1.37 (inactive) | 1.2 | -0.024 | 1.27 | 1.04 | -0.0056 | -1.06 (inactive) | 0.181 | 1.72 (inactive) | 0.519 (inactive) | -0.226 (inactive) | 0.532 (inactive) | -0.511 | -1.18 (inactive) | 0.889 (inactive) | 0.414
2 | O=C(NCC(F)(F)F)[C@@H]1c2ccccc2C(=O)N(C2CCCCC2)[C@H]1c1ccc(CO)cc1 | -0.107 | -1.51 (inactive) | 0.795 (inactive) | 0.299 (inactive) | -0.258 (inactive) | 0.0656 | -0.0422 | 0.252 | -0.287 | -0.376 | -0.36 (inactive) | -0.146 | 0.732 (inactive) | -0.243 (inactive) | 0.0266 (inactive) | 0.18 (inactive) | -0.216 | 0.292 (inactive) | -0.755 (inactive) | 0.211
3 | O=C1OCCC/C=C\[C@H]2OC34C=CCN(Cn5nnc6ccccc65)C(=O)[C@H]3N(CCCCCCO)C(=O)[C@@H]4C12 (stereo not given in full) | -0.35 | -0.599 (inactive) | -2.19 (inactive) | -1.17 (inactive) | -0.729 (inactive) | -1.08 | -0.214 | 1.27 | 1.43 | 0.326 | 3.64 (inactive) | -0.481 | 3.95 (inactive) | -0.392 (inactive) | -0.193 (inactive) | -0.677 (inactive) | 2.58 | 1.15 (inactive) | 0.377 (inactive) | 2.11
4 | C=CCN1C(=O)[C@]2(O[C@H](CCO)[C@@H]([Si](C)(C)c3ccc(OC)cc3)[C@@H]2C)c2cc(N3C(=O)c4cccc5cccc3c45)ccc21 | -0.0476 | -7.91 (inactive) | 0.00752 (inactive) | 23.5 (active) | -2.47 (inactive) | 0.487 | 0.0214 | 1.13 | 0.0015 | 1.84 | 0.568 (inactive) | 0.178 | 6.44 (inactive) | 4.41 (inactive) | 0.0626 (inactive) | 2.83 (inactive) | 1.03 | 0.924 (inactive) | 0.4 (inactive) | 0.0361
5 | CCCN1C(=O)[C@]2(CCS(=O)(=O)c3ccccc3)N=C(c3ccc(OCCCO)cc3)O[C@@H]2c2ccccc21 | 0.419 | -4.93 (inactive) | -1.32 (inactive) | -0.254 (inactive) | -1.53 (inactive) | 1.24 | 0.0475 | 1.33 | 1.24 | 1.13 | 1.51 (inactive) | 0.497 | 29.3 (active) | 21.2 (active) | 1.31 (inactive) | 0.471 (inactive) | 1.42 | -1.5 (inactive) | -0.284 (inactive) | -1.17
6 | COc1ccc(COC2OC[C@]3(C)[C@H]4C5=C(CN3C(=O)OC(C)(C)C)[C@H](C)C(CO)C(CO)C5CC[C@@H]24)cc1 (stereo not given in full) | 0.0447 | -0.422 (inactive) | 0.669 (inactive) | 0.966 (inactive) | 1.99 (inactive) | 1.25 | 0.483 | 1.32 | 0.156 | 0.0407 | -2.31 (inactive) | 0.638 | 1.81 (inactive) | 0.0544 (inactive) | 1.95 (inactive) | 0.741 (inactive) | -0.139 | -0.543 (inactive) | -3.44 (inactive) | -3.88
7 | O=C1NC(=O)C2C1C=CC(C(O)c1ccccc1)N2Nc1ccc(Cl)cc1Cl (stereo not given) | 0.656 | -2.84 (inactive) | -1.4 (inactive) | 0.429 (inactive) | -0.12 (inactive) | 2.01 | 0.225 | 1.01 | 1.4 | 1.68 | -1.87 (inactive) | 0.93 | 5.08 (inactive) | -0.32 (inactive) | -3.3 (inactive) | -1.8 (inactive) | 0.726 | -0.169 (inactive) | -4.94 (inactive) | -2.51
8 | COCCCNC(=O)C1N=C(c2ccc(OCCCO)cc2)N(c2ccccc2)O1 (stereo not given) | 0.282 | -2.78 (inactive) | 0.708 (inactive) | -0.207 (inactive) | 0.72 (inactive) | 0.51 | 0.151 | 0.777 | 0.442 | 0.264 | 0.768 (inactive) | -0.265 | 18.4 (active) | 2.14 (inactive) | 0.669 (inactive) | 0.325 (inactive) | 0.147 | -3.86 (inactive) | -0.749 (inactive) | -0.819

— PubChem BioAssay
